Screening data: PubChem BioAssay, Buhrlage Lab, Dana-Farber Cancer Institute and Novartis Institutes for BioMedical Research (Cambridge, Mass)
In the library only some 14% were active in any assay of this set; here they are far more common.
USP17 block – blocks human USP17 ubiquitin-rhodamine cleavage | purified USP17, Ub-rhodamine cleavage fluorescence, 3 h | 47,000 compounds, 6.5% hits | inhibition, % at 50 µM
USP8 block – human USP8 deubiquitinase inhibition; P40818; purified USP8, Ub-rhodamine cleavage fluorescence, 30 min; inhibition, % at 20 µM; 47,000 compounds, 4.2% hits
USP30 block – inhibitors of human USP30 deubiquitinase. Q70CQ3. purified USP30, Ub-rhodamine cleavage fluorescence. inhibition, % at 25 µM. 47,000 compounds, 5.3% hits. AID 1645860
USP28 block – inhibitors of human USP28 deubiquitinase | purified USP28, Ub-rhodamine cleavage fluorescence, 30 min | AID 1645857 | Q96RU2 | inhibition, % at 25 µM | 47,000 compounds, 3% hits
An asterisk follows results filed as active; i = inactive. No stated cut-off is given here; in the data, active means inhibition above about 30%; inactive means the rest.

SMILES	USP17 block	USP8 block	USP30 block	USP28 block
Cc1ccc(NC(=O)COc2ccccc2-c2noc(-c3cccc(F)c3)n2)cc1	17	10	0	-3
O=S(=O)(c1ccccc1F)N1CCC(Nc2cccnc2)C1 (stereo not given)	-118	3	i	-180
COc1ccc(NC(=O)N2CCC3(CC2)Nc2ccccc2-n2cccc23)c(OC)c1	4	15	3	11
O=C(c1ccncc1)N1CC2(CCN(Cc3ccc(-c4ccccc4)cc3)CC2)C1	-21	-42	18	0
COCCNc1nc(C)nc2c1oc1ccccc12	-23	1	-14	-11
Cc1ccc2c(c1)n(S(=O)(=O)c1ccc(F)cc1)c(=O)n2S(=O)(=O)c1ccc(F)cc1	33*	26	35*	19
Cc1cnc(C(=O)N2CCCC(c3ncc(Cc4ccc(F)cc4)o3)C2)cn1 (stereo not given)	6	17	31*	14
CN1C(=O)OC[C@@H]2CCN(C(=O)Nc3cccc(Cl)c3)C[C@H]21	4	13	9	-4
CC(C)NC(=O)N1CCC2(CC1)OC(C(=O)Nc1ccccc1)Cn1ccnc12 (stereo not given)	-7	-7	18	1
C#CCNC(=O)CC[C@H]1CNC(=O)[C@@H]2[C@@H](CCN2C2CCCCC2)N1C	-42	42*	32*	30
CN(Cc1ccccc1)Cc1nc(-c2ccc(N3CCCCCC3)nc2)no1	3	5	-17	-6
O=C1Nc2ccccc2C2(CCN(S(=O)(=O)c3ccc(F)cc3)CC2)O1	-13	8	10	15
O=C1CCCC[C@@H]2[C@H](CCN2Cc2ccc3ncccc3c2)N1Cc1ccccc1F	8	47*	-65	-23
COc1cccc([C@@H]2c3c(C)nn(C)c3NC(=O)[C@H]2NC(=O)c2ccc(Cl)cc2)c1	11	21	4	35*
CCOC(=O)c1ccc(NC(=O)C2CCCN(c3nc(-c4ccc(OC)cc4)no3)C2)cc1 (stereo not given)	19	24	37*	19
O=C(NCCc1cccc(F)c1)c1nc2c(s1)CCCN2C(=O)C1CC1	-9	-61	12	37*
O=C(NC(Cc1ccccc1)c1nc2ccccc2[nH]1)c1cc(=O)[nH]c2ccccc12 (stereo not given)	61*	-24	56*	17
CN(C)C(=O)[C@@H]1C[C@@H]2CN(C(=O)C3CCCC3)CCN2[C@@]12C(=O)Nc1ccccc12	16	22	21	10
COc1ccc(S(=O)(=O)N(Cc2ccc3c(c2)CCO3)C2CC2)cc1	18	8	13	0
Cc1ccc(-n2nc(C(=O)Nc3ccc(C)cn3)c3ncn(C)c(=O)c32)cc1	75*	72*	26	27
Cc1c(CC(=O)N2CCN(c3ccc(Cl)cc3)CC2)c(=O)oc2cc(O)c(Cl)cc12	19	41*	35*	7
COc1cccc(CN2C[C@H]3CCN(C(=O)c4ccccn4)CC[C@H]3S2(=O)=O)c1	8	17	21	6
COc1ccccc1CNC(=O)CS(=O)(=O)Cc1nc(-c2ccccc2F)oc1C	58*	27	16	15
O=S(Cc1cc(N2CCOCC2)nc(-c2ccccc2)n1)c1ccc(Cl)cc1 (stereo not given)	-2	1	26	2
O=C(Cc1ccccc1F)N1CCC(c2[nH]nc3nccnc23)CC1	-9	-34	6	-2
SMILES	USP17 block	USP8 block	USP30 block	USP28 block
COc1ccc(OC)c(NC(=O)C2=C(C)Nc3ncnn3C2c2ccccn2)c1 (stereo not given)	7	5	4	1
Cc1cccc(-n2nnc3c(=O)n(C(C)c4ccccc4)cnc32)c1 (stereo not given)	-11	-14	12	-11
Cc1ccc(NC(=O)c2ccccc2C)cc1	9	14	20	13
O=C(Nc1cccc(-c2nc(-c3ccc(=O)[nH]c3)no2)c1)c1ccco1	2	63*	-197	-24
COc1cc(OC)cc(C(=O)Nc2cccc(CCc3nc4ccccc4[nH]3)c2)c1	9	0	13	8
CN(C)c1ccc(-c2noc(C(=O)NCc3ccccn3)n2)cc1	45*	-3	8	14
O=C(C1CCN(S(=O)(=O)c2cc(F)ccc2F)CC1)N1CCc2sccc2C1	33*	74*	-1	7
O=c1c2cc(F)ccc2ncn1C1CCN(S(=O)(=O)c2ccccc2)CC1	1	6	0	-1
Cc1ccc2nnc(-c3ccccc3)c(C(=O)N3CCN(c4ccccn4)CC3)c2c1	50*	-3	5	2
COc1cc2ncc(S(=O)(=O)c3ccc(Cl)cc3)c(NCc3ccc(C)cc3)c2cc1OC	-3	2	-14	-1
CN(C)[C@@H]1[C@@H](O)[C@H](Oc2ccccc2)C[C@H]1NC(=O)c1cnco1	-9	0	-7	-5
COc1ccc(-n2nc(C)c3c2NC(=O)CC3C(=O)c2ccc3c(c2)OCCO3)cc1 (stereo not given)	10	8	22	12
O=C(NCc1ccco1)c1ccc(Cn2c(=O)c3sccc3n(Cc3cc(=O)n4ccccc4n3)c2=O)cc1	70*	68*	40*	50*
CC(C)Cc1cc(C(=O)N2CCOC(c3cnccn3)C2)n(C)n1 (stereo not given)	2	6	13	-3
COc1ccc(C(=O)Nc2ccc(O)cc2C(=O)O)cc1OC	18	33*	32*	19
CC(C(=O)NCc1ccc(F)cc1)n1cccc1C(=O)c1ccccc1 (stereo not given)	0	9	-22	8
COc1cccc2c1OCC(C(=O)NCc1ccc(F)cc1)=C2	0	2	-14	51*
COc1ccccc1C1=NC(c2ccc(C)cc2)N=C1C (stereo not given)	32*	5	24	6
CC1CCN(S(=O)(=O)c2cn(CC(=O)Nc3ccc4c(c3)OCO4)cn2)CC1	3	10	22	5
Cc1noc(-c2ccc(SCC(=O)Nc3ccccc3)nc2)n1	-3	-2	-28	-5
CNc1ccc(-c2noc([C@@H]3CCCN3Cc3cccc(C#N)c3)n2)cn1	-69	-7	-27	-12
O=C(CN1CCCCCC1)Nc1cc([N+](=O)[O-])ccc1Cl	45*	-69	28	21
CC(C)C(=O)Nc1ccc(N2CCN(Cc3ccc(F)cc3)C2=O)nc1	62*	29	18	23
O=C(Cn1cc(S(=O)(=O)Cc2ccc(Cl)cc2)c2ccccc21)N1CCCCCC1	-3	-4	13	-7
O=C(NCCc1ccccc1)c1ccccc1-c1ccccc1C(=O)NCCc1ccccc1	11	12	32*	13
SMILES	USP17 block	USP8 block	USP30 block	USP28 block
O=C(CCCn1c(=O)[nH]c2ccccc2c1=O)N1CCC(O)(c2ccc(Cl)cc2)CC1	-5	-10	0	-2
Cc1cccc(C(=O)N2CCN(Cc3cc(=O)c4cccc(Cl)c4[nH]3)CC2)c1	-7	-15	-23	2
Cn1ccc(C(=O)NCc2cnc(C3(C)CCCCO3)nc2)n1 (stereo not given)	15	25	19	15
COCCn1c(SCC(=O)c2ccc(NC(C)=O)cc2F)nc2ccccc21	28	32*	2	19
CCCN1C(=O)CCc2cc(NC(=O)c3ccccc3)ccc21	2	2	10	27
Cc1cc(-c2noc(-c3ccoc3C)n2)c2ccccc2n1	4	37*	-93	2
CCCCCn1c(Sc2ccc(C)cc2)nc2c1c(=O)[nH]c(=O)n2C	34*	15	53*	18
